Molecular target: ESR2
Experiment: pooled miR-30 sensor sort-seq; sequence = guide strand
Conditions: shRNA
Also: reference of the scale not given here.

With TACCCACATCTCTCTCTCCGGG as the sequence, how does the sensor-assay potency score (higher = more potent) read?
Its sensor-assay potency score (higher = more potent) is -0.444.

With TAATTCATCACAGCAGGGCTAT as the sequence, how does the sensor-assay potency score (higher = more potent) read?
Its sensor-assay potency score (higher = more potent) is -0.611.

With TAAAAAAGGCCTTACATCCTTC as the sequence, how does the sensor-assay potency score (higher = more potent) read?
Its sensor-assay potency score (higher = more potent) is -0.442.

Which sensor-assay potency score (higher = more potent) does the source give for TTACATCCTTCACACGACCAGA here?
Its sensor-assay potency score (higher = more potent) is -0.608.

With TTATCGATTGTACACTGATTTG as the sequence, how does the sensor-assay potency score (higher = more potent) read?
The sensor-assay potency score (higher = more potent) was -1.64.

TCCAAGTTAGTGACATTGCTGG was tested. Which sensor-assay potency score (higher = more potent) did it give?
Its sensor-assay potency score (higher = more potent) is 0.101.

Which sensor-assay potency score (higher = more potent) does the source give for TTCCTTTTCAGTGTCTCTCTGT here?
The sensor-assay potency score (higher = more potent) was 0.263.

With ATCATGTGTACCAACTCCTTGT as the sequence, how does the sensor-assay potency score (higher = more potent) read?
Its sensor-assay potency score (higher = more potent) is -0.273.

Which sensor-assay potency score (higher = more potent) does the source give for TTTTTATCGATTGTACACTGAT here?
Its sensor-assay potency score (higher = more potent) is -0.36.

With TAATCGCTGCAGACAGCGCAGA as the sequence, how does the sensor-assay potency score (higher = more potent) read?
The sensor-assay potency score (higher = more potent) was -1.17.

Which sensor-assay potency score (higher = more potent) does the source give for TATCGATTGTACACTGATTTGT here?
Its sensor-assay potency score (higher = more potent) is -0.431.

Which sensor-assay potency score (higher = more potent) does the source give for TTATGTCCTTGAATGCTTCTTT here?
The sensor-assay potency score (higher = more potent) was 0.411.

Which sensor-assay potency score (higher = more potent) does the source give for TAGCTGGACAAATATAATCATT here?
The sensor-assay potency score (higher = more potent) was -1.44.

With ATCATTAACACCTCCATCCAAC as the sequence, how does the sensor-assay potency score (higher = more potent) read?
Its sensor-assay potency score (higher = more potent) is -1.05.

With TTTAACTCTCGAAACCTTGAAG as the sequence, how does the sensor-assay potency score (higher = more potent) read?
Its sensor-assay potency score (higher = more potent) is -0.511.

With TTTTATCGATTGTACACTGATT as the sequence, how does the sensor-assay potency score (higher = more potent) read?
Its sensor-assay potency score (higher = more potent) is -1.06.

Molecular target: ETFA
Experiment: as above
Conditions: shRNA

With TTTCTGAACTGGCACTACCGCC as the sequence, how does the sensor-assay potency score (higher = more potent) read?
Its sensor-assay potency score (higher = more potent) is -0.966.

For TTAGCTCTGGTCGATCACTTTT, which sensor-assay potency score (higher = more potent) is on record?
The sensor-assay potency score (higher = more potent) was -1.24.

TTATGAAATGTAGCTCTCCATG was tested. Which sensor-assay potency score (higher = more potent) did it give?
Its sensor-assay potency score (higher = more potent) is -1.39.

TAAATAGTTCTCACAAATGTGT was tested. Which sensor-assay potency score (higher = more potent) did it give?
Its sensor-assay potency score (higher = more potent) is -0.288.

Which sensor-assay potency score (higher = more potent) does the source give for TTGATTGCAATGATGTCAGAAA here?
The sensor-assay potency score (higher = more potent) was -0.689.

Which sensor-assay potency score (higher = more potent) does the source give for TAGCTCTGGTCGATCACTTTTT here?
The sensor-assay potency score (higher = more potent) was -1.

Which sensor-assay potency score (higher = more potent) does the source give for TGTAATTGAACTGCTTCTGAGT here?
Its sensor-assay potency score (higher = more potent) is -0.4.

How did the sensor-assay potency score (higher = more potent) turn out when TGAACTGCTTCTGAGTTGCCAA was run?
The sensor-assay potency score (higher = more potent) was -0.648.

Which sensor-assay potency score (higher = more potent) does the source give for TAATTGAACTGCTTCTGAGTTG here?
The sensor-assay potency score (higher = more potent) was -0.401.

With TATAATACCCACAAATATCTGT as the sequence, how does the sensor-assay potency score (higher = more potent) read?
The sensor-assay potency score (higher = more potent) was 0.241.

Which sensor-assay potency score (higher = more potent) does the source give for TTCTCATCACACTTCACTGTAC here?
The sensor-assay potency score (higher = more potent) was -0.442.

Which sensor-assay potency score (higher = more potent) does the source give for TAAATCTGCAACTATTCCATAA here?
The sensor-assay potency score (higher = more potent) was -0.957.

For TGTGTAATTGAACTGCTTCTGA, which sensor-assay potency score (higher = more potent) is on record?
The sensor-assay potency score (higher = more potent) was 0.237.

Which sensor-assay potency score (higher = more potent) does the source give for TCTTGCTGTCTTTCATCCCAGC here?
The sensor-assay potency score (higher = more potent) was -0.987.

How did the sensor-assay potency score (higher = more potent) turn out when TTTCACTTTCTCATCACACTTC was run?
Its sensor-assay potency score (higher = more potent) is 0.639.

How did the sensor-assay potency score (higher = more potent) turn out when TTTCTCATCACACTTCACTGTA was run?
The sensor-assay potency score (higher = more potent) was 0.00115.

For TTGATGCCTTTTCTGAACTGGC, which sensor-assay potency score (higher = more potent) is on record?
The sensor-assay potency score (higher = more potent) was -0.864.

For TTTCTGGTCAAGCCACTCTGAT, which sensor-assay potency score (higher = more potent) is on record?
Its sensor-assay potency score (higher = more potent) is -1.17.

With TAGTTCTCACAAATGTGTCAGG as the sequence, how does the sensor-assay potency score (higher = more potent) read?
Its sensor-assay potency score (higher = more potent) is -0.609.

How did the sensor-assay potency score (higher = more potent) turn out when TTTACAGAGATCTTGTGCCACC was run?
Its sensor-assay potency score (higher = more potent) is -0.57.

Which sensor-assay potency score (higher = more potent) does the source give for TATTCCATAATCTGCCACTTGG here?
Its sensor-assay potency score (higher = more potent) is -0.476.

With TCCAACTTGCATGTCATTGGGA as the sequence, how does the sensor-assay potency score (higher = more potent) read?
Its sensor-assay potency score (higher = more potent) is -0.493.

From the OligoGym collection
